Where “and” joins values, the source holds several entries; their conditions need not be identical. Equal entries are not always repeated. Out of some 5,500 compounds screened, about 2,000 (36%) were called active. Not shown: some 18% with an inconclusive outcome. No stated cut-off is given here; in the data, active means normalized growth mostly below about 0.91 (no sharp cut-off); inconclusive means no clear call, values can overlap the other calls; inactive means mostly above about 0.92. This is one part of the list.
Experiment: chemical genetic growth profiling, strain panel (AID 1159580);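 further: tested at 20 µM; growth read once vehicle control cultures reached saturation at 30 °C; 1 = growth at the plate median or of vehicle wells; lower values mean less growth of the strain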
Conditions: S. cerevisiae deletion strains, growth OD

Measured: normalized growth

NC(N)=Nc1nc(CSCCC(N)=NS(N)(=O)=O)cs1
inactive: locus YAL013W, strain DEP1, hits give low values 1 | locus YAL021C, strain ccr4, hits give low values 0.996 | locus YAL026C, strain drs2, hits give low values 0.995 | locus YAL030W, strain snc1, hits give low values 0.982 | locus YAL040C, strain CLN3, hits give low values 0.997 | locus YBL061C, strain skt5, hits give low values 0.978 | locus YBR009C, strain hhf1, hits give low values 1.01 | locus YBR021W, strain FUR4, hits give low values 0.996 | locus YBR023C, strain chs3, hits give low values 0.997 | locus YBR171W, strain sec66, hits give low values 0.958 | locus YBR229C, strain ROT2, hits give low values 1 | locus YBR231C, strain swc5, hits give low values 0.959 | locus YBR279W, strain paf1, hits give low values 0.997 | locus YCL011C, strain gbp2, hits give low values 0.993 | locus YCL016C, strain dcc1, hits give low values 0.992 | locus YCL029C, strain bik1, hits give low values 1.02 | locus YCL061C, strain MRC1 (second series), hits give low values 1.01 | locus YCL069W, strain vba3, hits give low values 0.991 | locus YCR088W, strain abp1, hits give low values 0.978 | locus YDL005C, strain med2, hits give low values 0.974 | locus YDL035C, strain GPR1, hits give low values 1 | locus YDL040C, strain nat1, hits give low values 0.969 | locus YDL074C, strain BRE1, hits give low values 1.03 | locus YDL101C, strain DUN1, hits give low values 1.01 | locus YDL134C, strain PPH21, hits give low values 1.01 | locus YDL185W, strain tfp1, hits give low values 1.01 | locus YDL192W, strain arf1, hits give low values 1.01 | locus YDR001C, strain nth1, hits give low values 0.972 | locus YDR069C, strain doa4, hits give low values 0.968 | locus YDR101C, strain arx1, hits give low values 1.01 | locus YDR137W, strain rgp1, hits give low values 1 | locus YDR150W, strain NUM1, hits give low values 0.996 | locus YDR159W, strain sac3, hits give low values 0.986 | locus YDR162C, strain NBP2, hits give low values 1.01 | locus YDR195W, strain ref2 0.969 | locus YDR297W, strain sur2, hits give low values 0.997 | locus YDR318W, strain mcm21, hits give low values 1.02 | locus YDR334W, strain swr1, hits give low values 0.967 | locus YDR335W, strain msn5, hits give low values 0.968 | locus YDR363W, strain ESC2, hits give low values 0.999 | locus YDR388W, hits give low values 1.01 | locus YDR392W, strain spt3, hits give low values 1.02 | locus YDR502C, strain sam2, hits give low values 1 | locus YEL003W, strain gim4, hits give low values 0.983 | locus YEL037C, strain rad23, hits give low values 0.975 | locus YEL061C, strain CIN8 (second series), hits give low values 0.992 | locus YEL061C, strain CIN8, hits give low values 1.01 | locus YER002W, strain NOP16, hits give low values 1 | locus YER015W, strain faa2, hits give low values 0.986 | locus YER016W, strain bim1, hits give low values 1.01 | locus YER110C, hits give low values 1.01 | locus YER111C, strain swi4, hits give low values 0.991 | locus YER155C, strain BEM2 (second series), hits give low values 0.988 | locus YER155C, strain BEM2, hits give low values 1 | locus YER167W, strain BCK2, hits give low values 1.01 | locus YFR010W, strain ubp6, hits give low values 1 | locus YGL078C, strain dbp3, hits give low values 1 | locus YGL086W, strain mad1, hits give low values 0.996 | locus YGL167C, strain pmr1, hits give low values 0.961 | locus YGL173C, strain kem1, hits give low values 0.976 | locus YGL227W, strain vid30, hits give low values 0.964 | locus YGL240W, strain doc1, hits give low values 0.973 | locus YGL248W, strain PDE1, hits give low values 0.985 | locus YGL253W, strain hxk2, hits give low values 0.991 | locus YGR078C, strain PAC10, hits give low values 1.03 | locus YGR229C, strain SMI1, hits give low values 0.989 and 0.992 | locus YGR252W, strain gcn5, hits give low values 0.993 | locus YHR013C, strain ard1, hits give low values 1.01 | locus YHR027C, strain rpn1, hits give low values 0.993 | locus YHR030C, strain SLT2, hits give low values 1.01 and 0.989 | locus YHR079C, strain IRE1 (second series), hits give low values 1.01 | locus YHR079C, strain IRE1, hits give low values 0.972 | locus YHR094C, strain hxt1, hits give low values 1.01 | locus YHR129C, strain ARP1, hits give low values 1.01 | locus YHR142W, strain chs7, hits give low values 0.959 | locus YHR200W, strain rpn10, hits give low values 1.01 | locus YIL066C, strain RNR3, hits give low values 1.01 | locus YIL073C, strain SPO22, hits give low values 1.04 | locus YIL125W, strain kgd1, hits give low values 1 | locus YIR030C, strain dcg1, hits give low values 1.01 | locus YJL092W, strain hpr5, hits give low values 0.987 | locus YJL095W, strain BCK1 (second series), hits give low values 0.993 | locus YJL095W, strain BCK1, hits give low values 1.04 and 0.984 | locus YJL115W, strain asf1, hits give low values 0.983 | locus YJL129C, strain trk1, hits give low values 0.944 | locus YJL134W, strain LCB3, hits give low values 1 | locus YJL154C, strain vps35, hits give low values 0.983 | locus YJL164C, strain tpk1, hits give low values 1.01 | locus YJL166W, strain qcr8, hits give low values 0.981 | locus YJL168C, strain set2, hits give low values 1.01 | locus YJL187C, strain SWE1 (second series), hits give low values 1.02 | locus YJL187C, strain SWE1, hits give low values 0.984 | locus YJR043C, strain POL32, hits give low values 1.01 | locus YJR066W, strain TOR1, hits give low values 0.921 | locus YJR075W, strain HOC1, hits give low values 1.01

Reference: PubChem BioAssay AID1159580 (chemical genetic matrix, 2015)
